9 molecules from PubChem BioAssay (NCI) can be followed below.

Structures are written as SMILES. About 83,000 compounds went through this panel and 20% of them were active in at least one assay; those are over-represented in the sample as a whole.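 Method: cells in 96-well plates; compound added at one concentration; 48 h incubation; percent growth measured; values under 10 scored active.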 A number with no mark means an inactive call. The source made the active and inactive calls.

Some test systems named below: SR leukemia; RPMI-8226 leukemia; OVCAR-8 ovarian; OVCAR-5 ovarian; OVCAR-4 ovarian; SK-OV-3 ovarian; IGROV1 ovarian; OVCAR-3 ovarian; HS 578T breast; NCI/ADR-RES ovarian; T-47D breast; BT-549 breast; MDA-MB-435 melanoma; SW-620 colon; MCF7 breast; HCT-116 colon; HCC-2998 colon; KM12 colon.
Assay in all cases: NCI-60 one-dose screen, 48 h (100 = growth as untreated, 0 = no growth, -100 = all killed)
Common to all, as to details: 10 µM

On to `Cc1ccc2nc(-c3ccc(OCC(=O)N=Nc4c(O)[nH]c5ccccc45)cc3)[nH]c2c1`, for which the growth with SR leukemia is -17.5% (active); with RPMI-8226 leukemia, 25.7%; in the assay with OVCAR-8 ovarian it was 18.5%; in the assay with OVCAR-5 ovarian it was 104%; in the assay on OVCAR-4 ovarian it was 11.6%; in the assay with SK-OV-3 ovarian, 99.5%. Besides, the growth with IGROV1 ovarian is 85.8%; in the assay with OVCAR-3 ovarian, 26.5%; in the assay on HS 578T breast, 91.5%; with NCI/ADR-RES ovarian it was 89.9%; with T-47D breast, 38.4%; with BT-549 breast, 109%. Besides, the growth is 64.3% with MDA-MB-435 melanoma; 6.51% (active) with SW-620 colon; -24.7% (active) with MCF7 breast; -20.5% (active) in the assay on HCT-116 colon; 59.7% in the assay on HCC-2998 colon; 1.59% (active) with KM12 colon.
In the case of `CCCCCC(=O)N1c2ccccc2NC2=C(C(=O)CC(c3ccc(OC)c(OC)c3)C2)C1c1ccc(C(F)(F)F)cc1` (centres undefined), the growth is 51.8% in the assay on SR leukemia; 21.6% in the assay on RPMI-8226 leukemia; 47.1% in the assay with OVCAR-8 ovarian; 103% in the assay with OVCAR-5 ovarian; 41.8% in the assay on OVCAR-4 ovarian; 83.6% in the assay with SK-OV-3 ovarian. For the same molecule, the growth is 63% in the assay on IGROV1 ovarian; 33.1% in the assay with OVCAR-3 ovarian; 78.7% with HS 578T breast; 58.7% in the assay with NCI/ADR-RES ovarian; 36.9% in the assay with T-47D breast; 75.9% in the assay on BT-549 breast. Also, the growth was 62.4% in the assay with MDA-MB-435 melanoma; 68.8% with SW-620 colon; 50.2% in the assay on MCF7 breast; 39.3% in the assay on HCT-116 colon; 81.2% with HCC-2998 colon.
For the molecule `CC(C)c1ncc(CO)n1Cc1c(Cl)cccc1Cl`, the growth in the assay with SR leukemia was 97.4%; in the assay on RPMI-8226 leukemia, 97.6%; in the assay with OVCAR-8 ovarian, 105%; with OVCAR-5 ovarian, 106%; in the assay with OVCAR-4 ovarian it was 116%; in the assay with SK-OV-3 ovarian, 99.5%. In addition, the growth with IGROV1 ovarian is 100%; in the assay with OVCAR-3 ovarian it was 105%; in the assay on HS 578T breast, 104%; in the assay on NCI/ADR-RES ovarian, 110%; in the assay with T-47D breast, 73.8%; with BT-549 breast it was 104%. Also, the growth is 102% with MDA-MB-435 melanoma; 100% in the assay on SW-620 colon; 99.5% with MCF7 breast; 102% in the assay on HCT-116 colon; 109% in the assay with HCC-2998 colon; 101% with KM12 colon.
Turning to `COc1cc(C2c3cc4c(cc3C(O)C(CO)C2CO)OCO4)cc(OC)c1OC` (centres undefined), the growth with SR leukemia was 6.26% (active); in the assay on RPMI-8226 leukemia, 30.1%; in the assay on OVCAR-8 ovarian, 30%; with OVCAR-5 ovarian, 50.9%; in the assay on OVCAR-4 ovarian, 51%; in the assay on SK-OV-3 ovarian, 15.9%. The growth in the assay with IGROV1 ovarian is 13.9%; with OVCAR-3 ovarian, -44.5% (active); with HS 578T breast, -8.11% (active); with NCI/ADR-RES ovarian, 79.2%; in the assay on T-47D breast, 45.7%; in the assay on BT-549 breast, 58.7%. For the same molecule, the growth with MDA-MB-435 melanoma was -53.1% (active); in the assay on SW-620 colon, 19.6%; with MCF7 breast, 17.5%; with HCT-116 colon, 23.1%; in the assay on HCC-2998 colon, 40.9%; in the assay on KM12 colon it was 16.1%.
For the molecule `COc1cc(OC)cc(N2CCN(C(=O)Nc3nc4cc(F)ccc4nc3OC)CC2)c1`, the growth with SR leukemia was 8.23% (active); with RPMI-8226 leukemia it was 22.7%; with OVCAR-8 ovarian, 12.7%; in the assay with OVCAR-5 ovarian, 49%; in the assay with OVCAR-4 ovarian, 44%; with SK-OV-3 ovarian it was 14.4%. Further, the growth was 17.6% in the assay with IGROV1 ovarian; -11.8% (active) in the assay on OVCAR-3 ovarian; 37.6% in the assay with HS 578T breast; -2.42% (active) in the assay on NCI/ADR-RES ovarian; 70.4% in the assay with T-47D breast; 24.4% in the assay with BT-549 breast. The growth was -31.9% (active) in the assay with MDA-MB-435 melanoma; 22% in the assay on SW-620 colon; 23.4% with MCF7 breast; 0.21% (active) in the assay with HCT-116 colon; 21.4% in the assay on HCC-2998 colon; 13.7% in the assay with KM12 colon.
On to `N=C(N)c1ccc(-c2ccc(-c3ccccc3)s2)s1`, for which the growth in the assay with SR leukemia was -40% (active); in the assay on RPMI-8226 leukemia, -44.3% (active); with OVCAR-8 ovarian it was -39.9% (active); with OVCAR-5 ovarian, -23.7% (active); with OVCAR-4 ovarian, -70.2% (active); with SK-OV-3 ovarian, -50.1% (active). Also, the growth in the assay with IGROV1 ovarian was -31.1% (active); in the assay on OVCAR-3 ovarian, -41.3% (active); with HS 578T breast it was -21% (active); in the assay with NCI/ADR-RES ovarian it was -35.2% (active); with T-47D breast it was -66.9% (active); in the assay on BT-549 breast, 88.9%. Besides, the growth in the assay on MDA-MB-435 melanoma was -83.3% (active); in the assay with SW-620 colon, -71.1% (active); in the assay on MCF7 breast, -71.5% (active); with HCT-116 colon, -62% (active); in the assay on HCC-2998 colon, -80.8% (active).
For the molecule `Cc1ccc(/C=C2\CN(Cc3cn(CCNc4ccnc5cc(Cl)ccc45)nn3)C/C(=C\c3ccc(C)cc3)C2=O)cc1`, the growth in the assay with SR leukemia is -19.5% (active); in the assay on RPMI-8226 leukemia it was -30.2% (active); with OVCAR-8 ovarian, 8.83% (active); in the assay on OVCAR-5 ovarian, -10.9% (active); in the assay on OVCAR-4 ovarian, 30.3%; with SK-OV-3 ovarian, 8.53% (active). Also, the growth is 28.3% with IGROV1 ovarian; -50.6% (active) in the assay with OVCAR-3 ovarian; 13.9% with HS 578T breast; 9.21% (active) with NCI/ADR-RES ovarian; -12.3% (active) in the assay with T-47D breast; -71% (active) in the assay on BT-549 breast. Moreover, the growth is -67.3% (active) in the assay with MDA-MB-435 melanoma; -63.6% (active) with SW-620 colon; -38.3% (active) in the assay on MCF7 breast; -53.5% (active) in the assay on HCT-116 colon; -91% (active) in the assay with HCC-2998 colon; -93.8% (active) in the assay with KM12 colon.
In the case of `Cn1cnc([N+](=O)[O-])c1/C=C1\Oc2ccc(Cl)cc2C1=O`, the growth in the assay with SR leukemia is 20.7%; with RPMI-8226 leukemia, 70.7%; with OVCAR-8 ovarian, 72.5%; with OVCAR-5 ovarian, 108%; in the assay on OVCAR-4 ovarian it was 92.3%; with SK-OV-3 ovarian, 96.2%. Further, the growth was 73.1% with IGROV1 ovarian; 86% with OVCAR-3 ovarian; 104% with HS 578T breast; 100% with NCI/ADR-RES ovarian; 85.1% in the assay on T-47D breast; 109% in the assay with BT-549 breast. Moreover, the growth was 86.2% with MDA-MB-435 melanoma; 72% in the assay with SW-620 colon; 40.2% with MCF7 breast; 22.4% in the assay on HCT-116 colon; 97.4% in the assay with HCC-2998 colon; 82.9% in the assay with KM12 colon.
Take `C#Cc1ccc(-n2c(/C=C/c3cc(OC)c(OC)c(OC)c3)nc3ncccc3c2=O)cc1`: the growth is 11.2% in the assay on SR leukemia; 40.9% in the assay with RPMI-8226 leukemia; 75.1% in the assay with OVCAR-8 ovarian; 120% in the assay on OVCAR-5 ovarian; 63.4% in the assay on OVCAR-4 ovarian; 65.9% in the assay with SK-OV-3 ovarian. The growth in the assay with IGROV1 ovarian is 56.3%; in the assay with OVCAR-3 ovarian, 4.62% (active); with HS 578T breast it was 75.4%; in the assay on NCI/ADR-RES ovarian, 54.6%; in the assay on T-47D breast, 58.9%; in the assay with BT-549 breast, 59.7%. In addition, the growth with MDA-MB-435 melanoma was -9.47% (active); in the assay with SW-620 colon it was 49.1%; with MCF7 breast it was 25%; in the assay on HCT-116 colon, 54.2%; with HCC-2998 colon, 91%.
